Screens from PubChem.
Hits are enriched below; roughly 4.3% of the tested compounds scored in any of these assays.
rCAG binder: binds r(CAG) RNA repeats; AID 651821; inhibition, % at 3 µM; 370,000 compounds, 1.3% hits; r(CAG) RNA repeat, TO-PRO-1 dye displacement fluorescence;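 active = inhibition above the plate cutoff, the mean of all test compounds on that plate plus 3 SD, cut at about 35% in these data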;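 note: 0% = DMSO alone and 100% = 100 µM mitoxantrone as full dye displacement; higher means more dye released from RNA so lower well fluorescence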
GRIN3A LBD mod: modulates the human NR3A ligand-binding domain; NR3A LBD differential scanning fluorimetry, Tm shift; 0% = protein alone, 100% = glycine-bound protein; Tm shift relative to glycine control, % at 25 µM; 340,000 compounds, 2.5% hits;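 active = melting temperature shift of at least 10% of the positive control shift, at one fixed dose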
FAS TE block: inhibitors of human fatty acid synthase thioesterase domain; recombinant FAS-TE, OMFH fluorogenic substrate, fluorescence endpoint; 360,000 compounds, 0.67% hits; inhibition, % at 15 µM;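 active = compounds whose normalised, plate-corrected inhibition of enzyme fluorescence in the single-dose primary screen is 50% or more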;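 note: 0% = DMSO with enzyme and 100% = substrate without enzyme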
NadD inh: blocks S. aureus nicotinate mononucleotide adenylyltransferase; purified NadD enzyme, colorimetric absorbance read-out; inhibition, % at 20 µM; 360,000 compounds, 0.78% hits; AID 602399; in the data active = inhibition above about 26%
rCAG bind conf: r(CAG) RNA repeat binding, confirmation | 4,300 compounds, 70% hits | inhibition, % at 3 µM | AID 652065 | TO-PRO-1 dye displacement fluorescence | shares compounds with rCAG binder;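 active = inhibition above a per-plate cutoff, the mean inhibition of sample wells plus 3 SD, cut at about 35% in these data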;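 note: loss of TO-PRO-1 fluorescence as compound displaces dye from 1x1 AA loop RNA; 0% = DMSO only wells and 100% = 100 µM mitoxantrone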
dCAG dye counter: DNA CAG dye complex inhibition counter-screen. shares compounds with rCAG binder. d(CAG) DNA oligo TO-PRO-1 dye displacement, fluorescence. inhibition, % at 3 µM. 4,300 compounds, 94% hits. AID 652068;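 active = inhibition above its plate's cutoff, the mean test-well inhibition plus 3 SD, cut at about 4.8% in these data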;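 note: 0% = DNA dye mix with DMSO and 100% = 100 µM mitoxantrone; hits displace the dye from DNA and so lower well fluorescence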
DNA CAG DR: counter-screen for rCAG binders: inhibitors of DNA CAG TO-PRO-1 complex; shares compounds with rCAG binder; DNA CAG/GTC duplex TO-PRO-1 dye displacement fluorescence; IC50, µM; 250 compounds, 20% hits; AID 686960; in the data active = IC50 below about 10 µM
Starred values were filed as active, the others as inactive; i = inactive; / = no result shown.

SMILES | rCAG binder | GRIN3A LBD mod | FAS TE block | NadD inh | rCAG bind conf | dCAG dye counter | others
CCOc1ccc2nc(SCc3ccc(CC(=O)O)cc3)c(C#N)cc2c1 | 60* | -1 | -3 | 7 | 55* | 20*
O=C(CN1C(=O)S/C(=C/C=C/c2ccccc2)C1=O)Nc1ccc(C(=O)O)cc1 | 65* | -4 | 29 | 18 | 45* | 15*
O=S(=O)(Nc1ccc(Cl)cc1NS(=O)(=O)c1ccccc1)c1ccccc1 | 81* | -9 | 5 | 0 | 73* | 38*
O=C(NCCc1ccccc1)OCc1cn(-c2ccc(F)c(F)c2)nn1 | 0 | / | / | / | / | /
CCCCNS(=O)(=O)CC1NCc2ccccc21 (configuration not stated) | 7 | / | / | / | / | /
COC(=O)CC1=NN(c2ccccc2)C(=O)/C1=C\c1ccc(OC)cc1 | 42* | -23 | -6 | -1 | 29 | 8.3*
CCC(=O)N[C@H]1C[C@@H]2O[C@@H](CO)CC[C@@H]2O[C@@H]1CCc1ccc(-c2cccc(OC)c2)cc1 | 5 | / | / | / | / | /
CC1CCc2c(sc(NC(=O)COC(=O)C3CCCO3)c2C#N)C1 (configuration not stated) | 0 | 1 | 1 | -4 | / | /
Cc1ccccc1N=Nc1c(C)[nH]n(-c2ccccc2)c1=O | / | 1 | / | / | / | /
CCc1ccc(C2NC(=S)NC3=C2C(=O)N(c2ccccc2OC)C(c2ccc(CC)cc2)N3)cc1 (configuration not stated) | -1 | -7 | -94 | 23 | / | /
O=C(NC1CCCC1)C1CCN(S(=O)(=O)c2ccc3[nH]c(=O)oc3c2)CC1 | 4 | / | / | / | / | /
Cc1ccc(S(=O)(=O)Nc2nc(-c3ccc(F)cc3)cs2)cc1 | 62* | -4 | 5 | -3 | 56* | 15*
CCc1ccc(N=C2NC(=O)/C(=C/c3cc(Br)c(OCC(=O)O)c(OC)c3)S2)cc1 | 57* | -7 | 10 | 24 | 56* | 19*
COc1ccccc1NS(=O)(=O)c1ccc(NC(=O)c2[nH]nc(OC)c2[N+](=O)[O-])cc1 | 47* | -4 | -3 | 3 | 26 | 7.2*
COC(=O)[C@]12C[C@H](CC(=O)N3CCN(C(=O)C4CC4)CC3)C(=O)N(Cc3ccc(Cl)cc3Cl)C1=C[C@H](C(C)(C)C)O[C@@H]2C | 8 | / | / | / | / | /
CCC(Sc1nc2ccsc2c(=O)n1Cc1ccc(C(=O)O)cc1)C(=O)Nc1cccc(OC)c1 (configuration not stated) | 46* | / | -10 | 2 | 36* | 11*
C=CCN=c1scc(-c2ccco2)n1/N=C/c1ccc(O)c(O)c1O | 44* | -1 | 8 | 20 | 59* | 29*
CCCN(Cc1cc2cc(C)ccc2[nH]c1=O)C(=O)c1ccccn1 | -3 | -1 | -5 | -1 | / | /
CCOC(=O)c1c(-c2ccc3ccccc3c2)csc1NC(=O)CCCC(=O)O | 45* | -9 | -1 | 5 | 50* | 14*
COc1ccc(C(=O)Nc2ccc(S(=O)(=O)Nc3onc(C)c3C)cc2)cc1 | 10 | 1 | -2 | -5 | / | /
CCC(NC(=O)c1ccc2c(ccn2Cc2cccc(-c3ccccc3C(=O)O)c2)c1)c1ccccc1 (configuration not stated) | 49* | / | / | / | 48* | 18*
CC(=O)OCCCN1CCC2(CCC(c3ccccc3)CC2)C1=O (configuration not stated) | 0 | / | / | / | / | /
CCOC(=O)c1sc(NC(C)=O)nc1C | 1 | -1 | -8 | -3 | / | /
CCCCOc1ccc(/C=N/NC(=O)c2nnn(-c3nonc3N)c2CN2CCCCCC2)cc1 | 1 | 0 | 23 | 6 | / | /
O=C(CCN1C(=O)/C(=C\C=C\c2ccccc2)SC1=S)Nc1ccc(C(=O)O)cc1 | 46* | 6 | 0 | 23 | 78* | 43*
SMILES | rCAG binder | GRIN3A LBD mod | FAS TE block | NadD inh | rCAG bind conf | dCAG dye counter | others
Cc1cc2ccccn2c1C(=O)c1ccc(N/N=C/c2ccc(C(=O)O)cc2)c([N+](=O)[O-])c1 | 7 | -1 | -50 | 21 | / | /
CC(=O)c1ccc(OCc2nnn(CC(=O)NS(=O)(=O)c3ccc(C)cc3)c2-c2ccccc2)cc1 | 62* | / | -3 | 3 | 68* | 20*
COc1ccccc1OCC(=O)Nc1ccc(C(=O)Nc2ccccc2C(=O)O)cc1 | 58* | / | 0 | -1 | 65* | 23*
O=C(C1CCCN(S(=O)(=O)c2ccccc2F)C1)N1CCN(Cc2ccccc2)CC1 (configuration not stated) | 0 | / | / | / | / | /
C[C@H](O)[C@@H]1CN2CCc3c([nH]c4c(-c5ccc6c(c5)OCO6)cccc34)[C@@H]2C[C@@H]1N(C)C(=O)NC1CCCCC1 | 4 | / | / | / | / | /
O=C(c1c(O)cc(O)cc1O)C1c2c(cc(O)c3c2O[C@H](c2ccc(O)cc2)[C@@H](O)C3)OC1c1ccc(O)cc1 (some centres not stated) | 37* | -3 | -3 | 2 | 45* | 16*
O=S(=O)(O)c1cccc(N=Nc2c(O)ccc3ccccc23)c1 | 38* | 3 | 9 | -2 | 36* | 9.7*
CCn1nnnc1NCc1ccc(Cl)cc1 | 0 | 0 | -4 | 2 | / | /
CCOc1cc(/C=C2\SC(=Nc3ccc(CC)cc3)NC2=O)ccc1OCC(=O)O | 71* | / | 2 | 17 | 47* | 14*
CC(=O)N(CCC(Cc1ccccc1)c1ccco1)Cc1ccco1 (configuration not stated) | -1 | 0 | 7 | -1 | / | /
CS(=O)(=O)N[C@@H]1C[C@@H]2O[C@@H](CO)CC[C@@H]2O[C@@H]1CCc1ccc(/C=C/c2ccccc2)cc1 | 8 | / | / | / | / | /
O=C(CCCN1C(=O)/C(=C\c2cccs2)SC1=S)Nc1ccc(C(=O)O)cc1 | 39* | 3 | -6 | 0 | 30 | 7.8*
CC1CCN(c2ccc(C(=O)O)cc2NS(=O)(=O)c2ccc(Cl)s2)CC1 | 29 | / | / | / | / | /
CC1=C2N=C(N)N(Cc3ccccc3)C(Cc3ccccc3)C2n2c(=O)n(-c3ccccc3)c(=O)n2C1 (configuration not stated) | 15 | / | / | / | / | /
CN(C)CC(c1ccc(O)cc1)C1(O)CCCCC1 (configuration not stated) | 2 | / | / | / | / | /
CC(C)(C)c1ccc(S(=O)(=O)NC(=O)C2(C)CCN2C(=O)Cc2ccc(-c3ccccc3)cc2)cc1 (configuration not stated) | 72* | / | 1 | 21 | 86* | 49*
